Assay in all cases: DAPPL (digital affinity profiling via proximity ligation, sequencing); 10 mM Tris-HCl pH 7.5, 50 mM NaCl, 1 mM DTT, 4% glycerol, room temperature, 30 min; GST-TFs on glutathione beads, 16-mer random dsDNA library, 0.1% formaldehyde crosslink after washing; high values mean tight binding
Holding throughout (conditions): protein: recombinant; tags: N-terminal GST; dsDNA, one strand shown

In assay [1] the target is T1, FLI1 (Homo sapiens, UniProt Q01543 1-452).
T1 sequence: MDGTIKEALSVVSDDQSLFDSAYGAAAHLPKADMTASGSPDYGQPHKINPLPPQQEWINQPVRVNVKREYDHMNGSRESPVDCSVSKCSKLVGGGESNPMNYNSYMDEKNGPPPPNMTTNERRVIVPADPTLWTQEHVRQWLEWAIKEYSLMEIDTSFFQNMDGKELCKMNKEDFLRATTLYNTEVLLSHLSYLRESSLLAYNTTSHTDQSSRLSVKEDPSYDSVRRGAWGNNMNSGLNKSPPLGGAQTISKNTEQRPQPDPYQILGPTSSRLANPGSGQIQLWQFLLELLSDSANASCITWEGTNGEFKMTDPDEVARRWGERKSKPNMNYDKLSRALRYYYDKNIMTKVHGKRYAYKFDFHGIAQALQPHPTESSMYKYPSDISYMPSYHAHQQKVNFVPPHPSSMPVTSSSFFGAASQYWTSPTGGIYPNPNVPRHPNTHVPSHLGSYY
In short, it runs like this:
(§1)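 Beads coated with glutathione captured GST-fused human transcription factors that had been expressed in yeast, and the factors were then given DNA barcodes and pooled with a tag-only sample. The pools were incubated with 200 nmole of a random double-stranded 16-mer DNA library in Tris/NaCl/DTT/glycerol buffer for 30 min at room temperature, washed, crosslinked with 0.1% formaldehyde and proximity-ligated with BsaI/T4 ligase at 37 °C for 1 h. PCR amplification and Illumina NextSeq500 sequencing came last. Binding signal is each hexamer's read frequency for a factor divided by its frequency for the tag-only sample.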

The target of assay [2] is T2, ELK1 (Homo sapiens, UniProt P19419 1-428).
T2 sequence: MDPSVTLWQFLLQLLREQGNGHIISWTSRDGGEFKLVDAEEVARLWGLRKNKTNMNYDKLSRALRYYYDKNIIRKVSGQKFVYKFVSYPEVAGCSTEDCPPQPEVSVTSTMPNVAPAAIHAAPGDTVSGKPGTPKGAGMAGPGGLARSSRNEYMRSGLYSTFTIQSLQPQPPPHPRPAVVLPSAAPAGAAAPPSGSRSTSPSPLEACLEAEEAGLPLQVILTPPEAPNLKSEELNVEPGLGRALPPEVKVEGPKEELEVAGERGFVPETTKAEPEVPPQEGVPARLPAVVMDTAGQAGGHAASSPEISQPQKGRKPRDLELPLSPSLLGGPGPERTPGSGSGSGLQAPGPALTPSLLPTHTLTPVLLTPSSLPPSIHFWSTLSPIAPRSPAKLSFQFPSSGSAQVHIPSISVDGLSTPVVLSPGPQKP
In short, it runs like this: as §1

In assay [3] the target is T3, GABPA (Homo sapiens, UniProt Q06546 1-454).
T3 sequence: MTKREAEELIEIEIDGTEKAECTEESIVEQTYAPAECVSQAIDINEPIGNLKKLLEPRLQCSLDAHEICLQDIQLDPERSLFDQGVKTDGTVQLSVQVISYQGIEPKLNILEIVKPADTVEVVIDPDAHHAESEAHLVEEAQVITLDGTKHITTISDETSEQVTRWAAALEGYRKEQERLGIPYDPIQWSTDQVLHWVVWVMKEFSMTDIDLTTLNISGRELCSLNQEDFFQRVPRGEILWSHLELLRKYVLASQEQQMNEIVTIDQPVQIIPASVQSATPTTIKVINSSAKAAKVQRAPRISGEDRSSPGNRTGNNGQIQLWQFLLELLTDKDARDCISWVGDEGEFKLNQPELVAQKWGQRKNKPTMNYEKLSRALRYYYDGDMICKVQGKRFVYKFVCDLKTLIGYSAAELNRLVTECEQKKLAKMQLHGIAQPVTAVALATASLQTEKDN
The method, boiled down:
as §1

In assay [4] the target is T4, ERG (Homo sapiens, UniProt P11308 1-479).
T4 sequence: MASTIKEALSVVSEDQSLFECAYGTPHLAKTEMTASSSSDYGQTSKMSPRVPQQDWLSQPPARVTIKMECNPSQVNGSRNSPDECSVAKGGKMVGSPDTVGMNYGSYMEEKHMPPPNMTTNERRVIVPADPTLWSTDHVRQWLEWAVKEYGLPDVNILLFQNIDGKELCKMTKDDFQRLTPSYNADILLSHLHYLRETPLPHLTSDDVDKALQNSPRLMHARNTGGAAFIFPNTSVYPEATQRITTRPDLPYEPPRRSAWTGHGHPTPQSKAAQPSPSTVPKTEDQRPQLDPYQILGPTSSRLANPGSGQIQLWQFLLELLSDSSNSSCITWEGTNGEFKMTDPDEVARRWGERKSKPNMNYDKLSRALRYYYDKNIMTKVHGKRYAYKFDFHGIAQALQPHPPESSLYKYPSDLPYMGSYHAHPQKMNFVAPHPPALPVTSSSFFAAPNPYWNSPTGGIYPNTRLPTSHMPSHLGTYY
The method, boiled down: as §1

The target of assay [5] is ELF1 (Homo sapiens, UniProt P32519 1-619). The method, boiled down: as §1
Chain of ELF1 (P32519 whole entry): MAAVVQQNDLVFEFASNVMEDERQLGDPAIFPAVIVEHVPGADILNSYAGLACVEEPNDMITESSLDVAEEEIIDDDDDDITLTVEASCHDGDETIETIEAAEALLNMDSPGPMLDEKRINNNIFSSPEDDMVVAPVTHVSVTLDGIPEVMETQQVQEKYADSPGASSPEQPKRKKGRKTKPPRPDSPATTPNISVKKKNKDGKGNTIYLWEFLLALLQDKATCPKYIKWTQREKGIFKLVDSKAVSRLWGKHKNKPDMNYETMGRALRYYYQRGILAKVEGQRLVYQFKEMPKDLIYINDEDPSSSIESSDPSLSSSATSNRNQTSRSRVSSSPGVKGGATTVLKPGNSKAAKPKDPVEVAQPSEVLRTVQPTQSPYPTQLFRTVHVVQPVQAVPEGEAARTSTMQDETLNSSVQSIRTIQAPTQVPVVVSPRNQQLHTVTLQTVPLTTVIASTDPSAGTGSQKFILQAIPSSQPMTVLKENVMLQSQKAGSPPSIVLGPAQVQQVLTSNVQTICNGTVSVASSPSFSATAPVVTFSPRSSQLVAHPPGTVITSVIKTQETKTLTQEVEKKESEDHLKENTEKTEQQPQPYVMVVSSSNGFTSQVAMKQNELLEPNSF
Assay [6] deals with SPI1 (Homo sapiens, UniProt P17947 1-270). In short, it runs like this:
as §1

The target of assay [7] is SPIB (Homo sapiens, UniProt Q01892 1-262). The method, boiled down:
as §1

For assay [8], the target named is T5, ELK3 (Homo sapiens, UniProt P41970 1-407).
T5 sequence: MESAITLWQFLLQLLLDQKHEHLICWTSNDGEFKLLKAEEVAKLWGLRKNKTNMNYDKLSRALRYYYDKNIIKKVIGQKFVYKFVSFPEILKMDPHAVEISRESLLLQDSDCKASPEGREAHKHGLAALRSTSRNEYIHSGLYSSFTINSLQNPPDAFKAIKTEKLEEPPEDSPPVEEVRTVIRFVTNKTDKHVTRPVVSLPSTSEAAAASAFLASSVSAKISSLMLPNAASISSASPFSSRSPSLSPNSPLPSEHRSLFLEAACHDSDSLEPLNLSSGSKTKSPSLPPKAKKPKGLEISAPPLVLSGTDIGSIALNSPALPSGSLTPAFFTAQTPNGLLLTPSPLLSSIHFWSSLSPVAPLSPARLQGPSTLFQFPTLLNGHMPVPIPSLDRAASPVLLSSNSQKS
The method, boiled down: as §1

Assay [9] has as its target ETV5 (Homo sapiens, UniProt P41161 1-510). The method, boiled down: as §1
Assay [10] deals with T6, SPIC (Homo sapiens, UniProt Q8N5J4 1-248).
T6 sequence: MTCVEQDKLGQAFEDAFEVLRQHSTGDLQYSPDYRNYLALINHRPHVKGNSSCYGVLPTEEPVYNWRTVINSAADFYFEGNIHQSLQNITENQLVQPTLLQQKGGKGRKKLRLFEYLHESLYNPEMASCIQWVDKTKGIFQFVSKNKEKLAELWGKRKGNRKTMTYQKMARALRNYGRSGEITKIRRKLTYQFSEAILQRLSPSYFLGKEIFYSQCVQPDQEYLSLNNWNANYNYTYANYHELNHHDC
The method, boiled down: as §1

In assay [11] the target is T7, ETV3L (Homo sapiens, UniProt Q6ZN32 1-361).
T7 sequence: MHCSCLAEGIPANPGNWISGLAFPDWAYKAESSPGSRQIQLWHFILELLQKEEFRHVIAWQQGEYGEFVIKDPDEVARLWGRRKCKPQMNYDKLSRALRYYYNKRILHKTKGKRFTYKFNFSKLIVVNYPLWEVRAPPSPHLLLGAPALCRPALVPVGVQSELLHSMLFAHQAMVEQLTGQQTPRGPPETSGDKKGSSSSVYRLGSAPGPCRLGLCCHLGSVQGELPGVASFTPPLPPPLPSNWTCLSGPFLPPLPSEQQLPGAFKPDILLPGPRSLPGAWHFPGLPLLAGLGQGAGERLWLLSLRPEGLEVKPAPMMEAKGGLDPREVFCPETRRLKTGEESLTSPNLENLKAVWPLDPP
In short, it runs like this: as §1

Assay [12] has as its target T8, ETS2 (Homo sapiens, UniProt P15036 1-469).
T8 sequence: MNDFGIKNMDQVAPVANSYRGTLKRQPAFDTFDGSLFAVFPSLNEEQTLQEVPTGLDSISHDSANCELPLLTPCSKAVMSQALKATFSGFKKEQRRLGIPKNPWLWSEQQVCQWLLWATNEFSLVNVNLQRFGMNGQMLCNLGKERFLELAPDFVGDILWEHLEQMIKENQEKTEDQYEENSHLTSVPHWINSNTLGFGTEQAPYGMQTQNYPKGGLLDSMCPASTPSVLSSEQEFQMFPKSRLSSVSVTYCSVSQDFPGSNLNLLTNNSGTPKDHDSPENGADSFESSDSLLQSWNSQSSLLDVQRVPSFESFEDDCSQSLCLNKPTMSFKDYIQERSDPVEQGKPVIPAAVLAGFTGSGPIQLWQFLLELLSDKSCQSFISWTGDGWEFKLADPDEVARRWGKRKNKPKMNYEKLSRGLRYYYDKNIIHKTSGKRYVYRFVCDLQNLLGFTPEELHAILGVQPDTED
The method, boiled down: as §1

Assay [13] addresses T9, ELF5 (Homo sapiens, UniProt Q9UKW6-2 1-255).
T9 sequence: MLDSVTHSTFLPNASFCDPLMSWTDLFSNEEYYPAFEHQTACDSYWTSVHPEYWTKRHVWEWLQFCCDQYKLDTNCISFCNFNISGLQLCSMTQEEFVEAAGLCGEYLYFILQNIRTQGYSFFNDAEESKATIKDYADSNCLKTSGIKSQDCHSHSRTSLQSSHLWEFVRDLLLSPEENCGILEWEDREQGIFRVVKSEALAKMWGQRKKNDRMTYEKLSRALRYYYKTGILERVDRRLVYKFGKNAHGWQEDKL
The method, boiled down:
as §1

Assay [14] has as its target T10, ETV3 (Homo sapiens, UniProt P41162-2 1-143).
T10 sequence: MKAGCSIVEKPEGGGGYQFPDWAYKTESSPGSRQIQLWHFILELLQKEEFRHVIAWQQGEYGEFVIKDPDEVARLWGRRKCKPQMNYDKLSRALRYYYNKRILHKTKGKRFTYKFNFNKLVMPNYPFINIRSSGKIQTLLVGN
The method, boiled down:
as §1

Assay [15] concerns the target ETV6 (Homo sapiens, UniProt P41212 1-452). The method, boiled down:
as §1

Assay [16] has as its target T11, EHF (Homo sapiens, UniProt Q9NZC4 1-300).
T11 sequence: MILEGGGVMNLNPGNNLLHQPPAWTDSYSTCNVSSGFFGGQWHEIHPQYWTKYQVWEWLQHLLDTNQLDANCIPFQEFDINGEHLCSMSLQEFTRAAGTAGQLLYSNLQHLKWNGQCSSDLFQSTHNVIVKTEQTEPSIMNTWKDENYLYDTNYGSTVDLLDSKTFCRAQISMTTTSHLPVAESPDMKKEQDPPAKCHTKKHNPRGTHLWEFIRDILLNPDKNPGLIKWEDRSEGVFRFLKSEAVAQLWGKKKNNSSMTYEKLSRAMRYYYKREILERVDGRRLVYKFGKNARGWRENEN
The method, boiled down: as §1

Assay [17] deals with ETV1 (Homo sapiens, UniProt P50549 1-477). The method, boiled down:
as §1

Chain of ETV5 (P41161 whole entry): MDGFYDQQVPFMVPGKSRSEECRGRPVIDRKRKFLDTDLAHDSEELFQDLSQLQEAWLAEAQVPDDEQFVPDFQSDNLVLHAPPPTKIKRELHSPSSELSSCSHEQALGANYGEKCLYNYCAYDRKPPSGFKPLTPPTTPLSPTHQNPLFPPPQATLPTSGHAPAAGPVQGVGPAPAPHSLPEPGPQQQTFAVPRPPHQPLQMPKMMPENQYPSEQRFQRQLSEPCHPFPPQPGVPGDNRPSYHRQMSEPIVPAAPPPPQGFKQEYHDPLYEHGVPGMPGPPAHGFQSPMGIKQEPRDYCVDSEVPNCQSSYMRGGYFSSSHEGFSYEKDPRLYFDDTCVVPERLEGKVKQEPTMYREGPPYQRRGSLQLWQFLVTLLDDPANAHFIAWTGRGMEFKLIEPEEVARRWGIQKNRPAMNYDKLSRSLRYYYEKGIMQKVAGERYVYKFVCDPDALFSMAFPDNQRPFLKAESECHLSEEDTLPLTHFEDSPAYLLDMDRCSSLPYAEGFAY
Chain of ETV6 (P41212 whole entry): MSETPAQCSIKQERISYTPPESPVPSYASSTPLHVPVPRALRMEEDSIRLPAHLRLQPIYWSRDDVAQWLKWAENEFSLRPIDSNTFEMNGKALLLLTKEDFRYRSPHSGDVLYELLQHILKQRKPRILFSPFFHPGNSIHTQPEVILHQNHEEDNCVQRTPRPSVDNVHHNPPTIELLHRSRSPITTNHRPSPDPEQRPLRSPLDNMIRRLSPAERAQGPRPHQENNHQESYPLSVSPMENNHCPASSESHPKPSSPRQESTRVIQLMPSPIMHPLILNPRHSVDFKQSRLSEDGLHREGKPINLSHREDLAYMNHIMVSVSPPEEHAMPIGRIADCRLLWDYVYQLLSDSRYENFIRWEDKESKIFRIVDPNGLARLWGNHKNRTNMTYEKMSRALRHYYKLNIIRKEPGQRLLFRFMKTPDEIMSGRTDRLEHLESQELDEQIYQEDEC
Chain of SPIB (Q01892 whole entry): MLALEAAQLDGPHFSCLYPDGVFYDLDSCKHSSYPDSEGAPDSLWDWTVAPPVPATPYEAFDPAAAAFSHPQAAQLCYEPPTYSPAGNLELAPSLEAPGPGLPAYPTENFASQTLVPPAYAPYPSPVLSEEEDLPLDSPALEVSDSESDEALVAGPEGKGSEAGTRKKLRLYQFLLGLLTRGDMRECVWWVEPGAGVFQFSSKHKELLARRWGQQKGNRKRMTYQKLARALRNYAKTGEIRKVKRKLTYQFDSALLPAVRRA
Chain of ETV1 (P50549 whole entry): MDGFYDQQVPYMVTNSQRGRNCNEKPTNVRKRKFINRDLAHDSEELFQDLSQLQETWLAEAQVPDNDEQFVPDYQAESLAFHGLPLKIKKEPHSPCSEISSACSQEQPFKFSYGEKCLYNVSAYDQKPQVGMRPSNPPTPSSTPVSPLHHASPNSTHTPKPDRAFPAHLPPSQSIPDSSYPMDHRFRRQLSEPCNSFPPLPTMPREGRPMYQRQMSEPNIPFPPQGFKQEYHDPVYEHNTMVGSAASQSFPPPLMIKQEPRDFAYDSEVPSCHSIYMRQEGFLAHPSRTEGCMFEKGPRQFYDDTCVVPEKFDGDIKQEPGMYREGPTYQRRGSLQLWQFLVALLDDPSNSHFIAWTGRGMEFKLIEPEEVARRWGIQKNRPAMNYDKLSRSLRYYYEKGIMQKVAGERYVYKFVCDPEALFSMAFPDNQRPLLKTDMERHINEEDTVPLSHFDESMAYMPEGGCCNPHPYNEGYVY

As for ATGGCG, the binding signal is 1 fold enrichment (6-mer frequency, TF over GST control) in [1]; 1.05 fold enrichment (6-mer frequency, TF over GST control) in assay [2]; 1.04 fold enrichment (6-mer frequency, TF over GST control) in assay [3]; 1.02 fold enrichment (6-mer frequency, TF over GST control) in assay [4]; 1.06 fold enrichment (6-mer frequency, TF over GST control) in assay [5]; 1.03 fold enrichment (6-mer frequency, TF over GST control) in [6]. Also, the binding signal was 1.01 fold enrichment (6-mer frequency, TF over GST control) in assay [7]; 1.01 fold enrichment (6-mer frequency, TF over GST control) in [8]; 1.02 fold enrichment (6-mer frequency, TF over GST control) in [9]; 1.16 fold enrichment (6-mer frequency, TF over GST control) in [10]; 1.03 fold enrichment (6-mer frequency, TF over GST control) in assay [11]; 1.11 fold enrichment (6-mer frequency, TF over GST control) in assay [12]. In addition, the binding signal in assay [13] is 1.01 fold enrichment (6-mer frequency, TF over GST control); in [14], 1.09 fold enrichment (6-mer frequency, TF over GST control); in [15], 1.05 fold enrichment (6-mer frequency, TF over GST control).

Turning to ACGGTT, the binding signal was 1.07 fold enrichment (6-mer frequency, TF over GST control) in assay [1]; 1.02 fold enrichment (6-mer frequency, TF over GST control) in assay [2]; 1.03 fold enrichment (6-mer frequency, TF over GST control) in assay [5]; 1.04 fold enrichment (6-mer frequency, TF over GST control) in assay [16]; 1.02 fold enrichment (6-mer frequency, TF over GST control) in assay [6]; 1.02 fold enrichment (6-mer frequency, TF over GST control) in assay [7]. The binding signal in assay [9] was 1 fold enrichment (6-mer frequency, TF over GST control); in assay [10] it was 1.04 fold enrichment (6-mer frequency, TF over GST control); in assay [17] it was 1.08 fold enrichment (6-mer frequency, TF over GST control); in assay [13], 1.05 fold enrichment (6-mer frequency, TF over GST control); in assay [15], 1.01 fold enrichment (6-mer frequency, TF over GST control).

These data come from article PMC7862700, “An all-to-all approach to the identification of sequence-specific readers for epigenetic DNA modifications on cytosine”.
